From the supplement of paper PMC10037445
Where “and” joins values, the source holds several entries; their conditions need not be identical. Equal entries are not always repeated. The full ranking holds about 2,900 compounds; the median of “NF-kB SEAP reporter activity, fold change vs agonist alone” is about 0.99, and the highest 2% start at about 2.6. Many of the other results were omitted from the sample, so the highest values are more common in it than they were.

Assays:
RAW-Dual [1] = experiment: NF-kB SEAP reporter activity, fold change vs agonist alone; higher = enhanced NF-kB activity; conditions: library stock concentration (final ~1000-fold dilution): 10 mM
Procedure, shortened: (§1)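 After 50 nL of library stock was delivered by pin tool to RAW-Dual macrophages (50,000 cells/well, DMEM, 384-well plates), a PRR agonist was added 1 h later and the plates were kept at 37 °C, 5% CO2. Twenty hours later, IRF was read from supernatant by QuantiLuc luminescence and NF-κB by QuantiBlue absorbance at 620 nm. Reporter activity is stated as fold change over agonist-alone wells. Wells with IncuCyte confluency under 70% of agonist controls in both mask sets were counted as cytotoxic.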

RAW-Dual [2] = experiment: NF-kB SEAP reporter activity, fold change vs agonist alone; cytotoxicity flag (confluency mask): not cytotoxic; higher = enhanced NF-kB activity
Procedure, shortened: as §1

RAW-Dual [3] = experiment: NF-kB SEAP reporter activity, fold change vs agonist alone; cytotoxicity flag (confluency mask): cytotoxic (confluency <70% of control); higher = enhanced NF-kB activity
Procedure, shortened: as §1

[4] = cytotoxicity flag (confluency mask): not cytotoxic, agonist: Imiquimod (TLR7) […]
[5] = cytotoxicity flag (confluency mask): not cytotoxic, agonist: MPLA (TLR4) […]
[6] = agonist: ODN 1826 (TLR9) 0.5 ug/mL
[7] = agonist: Pam2CSK4 (TLR2/6) 0.1 ug/mL
[8] = agonist: Pam3CSK4 (TLR2/1) 0.1 ug/mL
[9] = cytotoxicity flag (confluency mask): cytotoxic (confluency <70% of control), agonist: Imiquimod (TLR7) […]
[10] = cytotoxicity flag (confluency mask): cytotoxic (confluency <70% of control), agonist: MPLA (TLR4) […]

CC(C(O)c1ccc(O)cc1)N1CCC(Cc2ccccc2)CC1.CC(C(O)c1ccc(O)cc1)N1CCC(Cc2ccccc2)CC1.O=C(O)C(O)C(O)C(=O)O (configuration not stated)
NF-kB SEAP reporter activity (RAW-Dual [1]; [4]): 1.14
NF-kB SEAP reporter activity (RAW-Dual [1]; [5]): 0.926

CC(C(O)c1ccc(O)cc1)N1CCC(Cc2ccccc2)CC1.CC(C(O)c1ccc(O)cc1)N1CCC(Cc2ccccc2)CC1.O=C(O)C(O)C(O)C(=O)O (configuration not stated) (library stock concentration (final ~1000-fold dilution): 10 mM)
NF-kB SEAP reporter activity (RAW-Dual [2]; agonist: LPS (TLR4) 0.1 ug/mL): 1.19
NF-kB SEAP reporter activity (RAW-Dual [2]; [6]): 0.64
NF-kB SEAP reporter activity (RAW-Dual [2]; [7]): 1.04
NF-kB SEAP reporter activity (RAW-Dual [2]; [8]): 0.922

Cn1c(=O)cc(N2CCCC(N)C2)n(Cc2ccccc2C#N)c1=O (configuration not stated) (library stock concentration (final ~1000-fold dilution): 10 mM)
NF-kB SEAP reporter activity (RAW-Dual [2]; agonist: LPS (TLR4) 0.1 ug/mL): 1.04 and 1.31
NF-kB SEAP reporter activity (RAW-Dual [2]; [6]): 0.953 and 1.01
NF-kB SEAP reporter activity (RAW-Dual [2]; [7]): 1.16 and 1.1
NF-kB SEAP reporter activity (RAW-Dual [2]; [8]): 0.92 and 1.24

Cn1c(=O)cc(N2CCCC(N)C2)n(Cc2ccccc2C#N)c1=O (configuration not stated)
NF-kB SEAP reporter activity (RAW-Dual [1]; [4]): 1.08

O=C(Nc1ccccc1C(=O)NC1CCCCNC1=O)c1cc2ccccc2s1 (configuration not stated) (library stock concentration (final ~1000-fold dilution): 10 mM)
NF-kB SEAP reporter activity (RAW-Dual [2]; agonist: LPS (TLR4) 0.1 ug/mL): 2.62
NF-kB SEAP reporter activity (RAW-Dual [2]; [6]): 1.04
NF-kB SEAP reporter activity (RAW-Dual [2]; [7]): 1.1
NF-kB SEAP reporter activity (RAW-Dual [2]; [8]): 1.47

O=C(Nc1ccccc1C(=O)NC1CCCCNC1=O)c1cc2ccccc2s1 (configuration not stated)
NF-kB SEAP reporter activity (RAW-Dual [1]; [4]): 1.06
NF-kB SEAP reporter activity (RAW-Dual [1]; [5]): 1.16

CC12CC(O)C3CC1(OC1OC(CO)C(O)C(O)C1O)C3(COC(=O)c1ccccc1)C(=O)O2 (configuration not stated) (library stock concentration (final ~1000-fold dilution): 10 mM)
NF-kB SEAP reporter activity (RAW-Dual [2]; agonist: LPS (TLR4) 0.1 ug/mL): 1.33
NF-kB SEAP reporter activity (RAW-Dual [2]; [6]): 0.943
NF-kB SEAP reporter activity (RAW-Dual [2]; [7]): 1.11
NF-kB SEAP reporter activity (RAW-Dual [2]; [8]): 1.16

CC12CC(O)C3CC1(OC1OC(CO)C(O)C(O)C1O)C3(COC(=O)c1ccccc1)C(=O)O2 (configuration not stated)
NF-kB SEAP reporter activity (RAW-Dual [1]; [4]): 0.925
NF-kB SEAP reporter activity (RAW-Dual [1]; [5]): 1.04

CN(c1ncccc1CNc1nc(Nc2ccc3c(c2)CC(=O)N3)ncc1C(F)(F)F)S(C)(=O)=O.Cl (library stock concentration (final ~1000-fold dilution): 10 mM)
NF-kB SEAP reporter activity (RAW-Dual [3]; agonist: LPS (TLR4) 0.1 ug/mL): 0.194
NF-kB SEAP reporter activity (RAW-Dual [3]; [6]): 0.29
NF-kB SEAP reporter activity (RAW-Dual [3]; [7]): 0.0618
NF-kB SEAP reporter activity (RAW-Dual [3]; [8]): 0.135

CN(c1ncccc1CNc1nc(Nc2ccc3c(c2)CC(=O)N3)ncc1C(F)(F)F)S(C)(=O)=O.Cl
NF-kB SEAP reporter activity (RAW-Dual [1]; [9]): 0.169
NF-kB SEAP reporter activity (RAW-Dual [1]; [10]): 0.247

CC1OC(OC2C(CO)OC(OC3C(CO)OC(O)C(O)C3O)C(O)C2O)C(O)C(O)C1NC1C=C(CO)C(O)C(O)C1O (configuration not stated) (library stock concentration (final ~1000-fold dilution): 10 mM)
NF-kB SEAP reporter activity (RAW-Dual [2]; agonist: LPS (TLR4) 0.1 ug/mL): 1.19
NF-kB SEAP reporter activity (RAW-Dual [2]; [6]): 1.03
NF-kB SEAP reporter activity (RAW-Dual [2]; [7]): 1.02
NF-kB SEAP reporter activity (RAW-Dual [2]; [8]): 1.06

CC1OC(OC2C(CO)OC(OC3C(CO)OC(O)C(O)C3O)C(O)C2O)C(O)C(O)C1NC1C=C(CO)C(O)C(O)C1O (configuration not stated)
NF-kB SEAP reporter activity (RAW-Dual [1]; [4]): 0.983
NF-kB SEAP reporter activity (RAW-Dual [1]; [5]): 0.951

CCOC(=O)c1cnc2ccc(-c3cncc(NS(=O)(=O)c4ccccc4)c3)cn12
NF-kB SEAP reporter activity (RAW-Dual [1]; [9]): 1.31
NF-kB SEAP reporter activity (RAW-Dual [1]; [10]): 2.94
